Bioassay records (PubChem BioAssay)
A selection: hits, their analogues and other compounds. The true share with any hit is near 15%.
DT40 TDP1 no CPT: qHTS for Inhibitors of human tyrosyl-DNA phosphodiesterase 1 (TDP1): qHTS in cells in absence of CPT; DT40 Tdp1-/- hTDP1 cells, no CPT, ATP luminescence, 48 h; Potency, µM (highest dose often 46.2 µM), for inactives: at the highest dose activity change, negative = growth inhibition, most hits filed as inhibitors; 15% of 420,000 active; AID 686978, 2013; note: nearly all actives have a fitted effect of over 55% in size
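Chicken DT40 Tdp1-/- cells stably complemented with human TDP1 were seeded at 400 cells/well with DMSO in place of 20 nM camptothecin. After compound pinning, cells grew at least 48 hr at 37 °C; viability read by CellTiter-Glo luminescence.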
DT40 TDP1 CPT: qHTS for Inhibitors of human tyrosyl-DNA phosphodiesterase 1 (TDP1): qHTS in cells in presence of CPT | Potency, µM (top dose mostly 46.2 µM), inactives show at the top dose activity change, negative = growth inhibition, most hits filed as inhibitors | chicken DT40 Tdp1-/-;hTDP1 cells + 20 nM CPT, ATP luminescence, 48 h | AID 686979, 2013 | 12% of 420,000 active; note: nearly all actives have a fitted effect of over 55% in size
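Cell growth measured by CellTiter-Glo luminescence after a minimum 48 h, 37 C compound exposure with 20 nM CPT in Tdp1-knockout DT40 cells stably expressing hTDP1, seeded 400/well; qHTS titration format.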
Gal4-VP16 FLuc: VP16 counterscreen qHTS for inhibitors of ROR gamma transcriptional activity | Potency, µM (titrated, usually from 53.6 µM), inactives show at the top dose activity, negative = inhibition, usual class: inhibitors | 3.5% of 310,000 active | Drosophila S2 Gal4-VP16 UAS-luciferase, luminescence, 20 h | AID 2546, 2010;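 note: Gal4-VP16 expression switched on by copper sulfate through the metallothionein promoter; nearly all actives have a fitted effect of over 50% in size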
RORg inh: qHTS for inhibitors of ROR gamma transcriptional activity. 5.4% of 310,000 active. Potency, µM (series often up to 53.6 µM), for inactives: at the highest dose activity change, negative = inhibition, usual class: inhibitors. Drosophila S2 Gal4-RORgamma UAS-luciferase reporter, 20 h. Nuclear receptor ROR-gamma (Mus musculus), P51450. AID 2551, 2010; note: nearly all actives have a fitted effect of over 60% in size
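Using a luciferase readout, inhibitors were identified by reduced reporter activity in Drosophila cells coexpressing a copper-inducible Gal4–ROR gamma fusion and UAS-driven Photinus luciferase, incubated 20 hr after 700 uM copper sulfate.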
ALOX12 inh: Primary qHTS assay for inhibitors of human arachidonate 12S-lipoxygenase (ALOX12): Round 2; Potency, µM (doses to about 108 µM), for the others: at the highest dose activity change, negative = inhibition, most hits filed as inhibitors; AID 1671190, 2021; 1.1% of 580,000 active; Polyunsaturated fatty acid lipoxygenase ALOX12 (Homo sapiens), P18054; purified 12hLO, xylenol orange hydroperoxide absorbance
Target sequence (P18054 whole entry, looked up): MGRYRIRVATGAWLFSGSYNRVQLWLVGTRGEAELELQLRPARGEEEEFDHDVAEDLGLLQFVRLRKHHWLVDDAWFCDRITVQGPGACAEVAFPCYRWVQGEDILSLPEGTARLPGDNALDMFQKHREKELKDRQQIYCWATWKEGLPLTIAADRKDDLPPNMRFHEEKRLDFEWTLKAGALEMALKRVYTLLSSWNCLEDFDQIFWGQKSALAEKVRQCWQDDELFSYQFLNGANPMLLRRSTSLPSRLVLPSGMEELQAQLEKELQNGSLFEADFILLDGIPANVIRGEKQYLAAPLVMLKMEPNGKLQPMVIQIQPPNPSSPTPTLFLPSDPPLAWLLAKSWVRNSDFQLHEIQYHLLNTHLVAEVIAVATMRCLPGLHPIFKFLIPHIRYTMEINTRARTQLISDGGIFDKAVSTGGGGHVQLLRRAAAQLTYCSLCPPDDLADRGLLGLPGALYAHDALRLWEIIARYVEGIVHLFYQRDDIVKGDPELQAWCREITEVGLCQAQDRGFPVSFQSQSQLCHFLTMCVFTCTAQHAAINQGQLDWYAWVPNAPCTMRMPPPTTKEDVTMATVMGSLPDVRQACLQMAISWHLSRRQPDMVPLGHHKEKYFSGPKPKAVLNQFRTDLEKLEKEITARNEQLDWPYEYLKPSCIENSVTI
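Purified human 12hLO (150 nM final) in 25 mM Hepes, 0.01% Triton X-100, pH 7.0 was preincubated 15 min at room temperature with compound. Then 40 uM arachidonic acid was added, 30 min. Hydroperoxide was read by Fe-XO absorbance ratio 573/405 nm.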
ELG1 repair inh: qHTS screen for small molecules that inhibit ELG1-dependent DNA repair in human embryonic kidney (HEK293T) cells expressing luciferase-tagged ELG1. HEK293T ELG1-luciferase reporter, luminescence, 16 h; DNA damage induced by 5-fluorouridine. 2.3% of 330,000 active. AID 504467, 2011. Potency, µM (highest dose often 46.1 µM), for inactives: top-dose activity change, negative = inhibition, usual class: inhibitors; note: nearly all actives have a fitted effect of over 55% in size
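Reporter activity after DNA damage by 5-fluorouridine is monitored. Compound-treated cells incubate 16 hr at 37 °C, then ONE-Glo is added for 30 min before luminescence reading.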
Starred values were filed as active, the others as inactive; ? = inconclusive; · = no result shown; [ ] = dose if it differs, or a comment. Calls come from the whole dose curve; as a rule, active = well fitted curve in the direction sought with a large enough effect; inconclusive = small, poorly fitted or top-dose-only effect, or another doubt; inactive = no such curve, though single readings can be large; an effect the other way counts as inactive or inconclusive. % is set by controls: 0 for no effect and ±100 for the full control effect; potency is the fitted concentration of half-maximal effect.

SMILES	DT40 TDP1 no CPT	DT40 TDP1 CPT	Gal4-VP16 FLuc	RORg inh	ALOX12 inh	ELG1 repair inh
CC1Cn2c(C(=O)NCc3cccc(Br)c3)cc3cccc(c32)S1 (centres undefined)	?	?	·	·	-4%	·
CCOc1cccc(C(=O)Nc2ccc3oc(-c4cccnc4)nc3c2)c1	?	?	-8%	29%	12%	18µM*
Cc1ccc(S(=O)(=O)CC(=O)c2ccc(F)cc2)cc1	·	·	·	·	-4%	·
C=CCn1c(-c2cccn(Cc3ccc(Cl)cc3)c2=O)n[nH]c1=S	0%	-25%	?	6.3µM*	?	-2%
O=C(NC1CCSc2ccccc21)c1cccc(Br)c1 (centres undefined)	-25%	?	2%	2%	-2%	0%
CC(C)n1ncc2c(C(=O)NCc3ccccc3F)c3c(nc21)CCC3	·	·	·	·	-35%	·
Cc1cc(F)ccc1-c1cc(C(=O)NCc2ccccc2)[nH]n1	?	26µM*	·	·	-4%	·
Cc1cc(=O)c2cc(C(=O)Nc3nnc(CC(C)C)s3)ccc2[nH]1	·	·	·	·	12%	·
Cc1ccc(-c2nn3c(c2C)NC(=O)CC3C(=O)Nc2ccc3c(c2)OCO3)cc1 (centres undefined)	·	·	·	·	13%	·
CCC(C)n1c(-c2cccs2)nc2nc3ccccc3nc21 (centres undefined)	12µM*	18µM*	1%	5%	0%	?
Cc1ccc(Nc2nc(-c3c(C)nc4sccn34)cs2)cc1	·	·	·	·	7.1µM*	·
c1ccc(Cn2cc(CN3CCCOCC3)c(-c3cc4ccccc4o3)n2)cc1	·	·	·	·	34%	·
Cc1nc(-c2ccccn2)sc1C(=O)NC1CCC(C(F)(F)F)CC1 (centres undefined)	·	·	·	·	46%	·
CCC(CC)N1C[C@@H](CO)[C@H](c2nc(CCOC)no2)C1	·	·	·	·	37%	·
c1csc(C2=Nn3c(nnc3-c3ccncc3)SC2)c1	15µM*	15µM*	?	10%	?	1.1µM*
COc1ccccc1NC(=O)CSc1nnc(COc2ccc(Cl)cc2)n1Cc1ccco1	15µM*	21µM*	-2%	-27%	-7%	?
CCOC(=O)C(=Cc1cc(=O)c(OC)co1)C(=O)OCC	0.73µM*	1.3µM*	5µM*	4.5µM*	-7%	5.8µM*
CCOC(=O)COc1ccc2cc(-c3ccc(OC)c(OC)c3)c(=O)oc2c1	·	·	·	·	15%	·
O=C(CCN1C(=O)/C(=C\c2cccc(Br)c2)SC1=S)N1CCOCC1	6.5µM*	6.5µM*	3%	-41%	1%	0%
O=C(O)CSCc1ccc(Cl)cc1Cl	·	·	·	·	17%	·
N#CCCN1CCN(c2cc(C(=O)O)c3cc(NC(=O)c4ccccc4)ccc3n2)CC1	·	·	·	·	6.3µM*	·
Cc1ccc(-c2cc(C(F)F)n3nc(C)c(Cl)c3n2)cc1C	·	·	·	·	-19%	·
CC(=O)c1c(C)[nH]c(C(=O)Nc2cccc(S(=O)(=O)N3CCCCC3)c2)c1C	15µM*	?	·	·	?	?
CC1=C[C@@H](CC#N)[C@H](C(C)C)C[C@H]1CC(=O)NCc1ccc(F)cc1	·	·	·	·	40%[176 µM]	·
COc1ccc(-c2noc(C3CCCN(C(=O)c4ccccc4C)C3)n2)cc1 (centres undefined)	12µM*	16µM*	?	?	52%	-22%
SMILES	DT40 TDP1 no CPT	DT40 TDP1 CPT	Gal4-VP16 FLuc	RORg inh	ALOX12 inh	ELG1 repair inh
CC(NCCC(c1ccccc1)c1ccccc1)c1ccccc1 (centres undefined)	5.2µM*	6.5µM*	?	-107%	?	?
CCOC(=O)C1CCN(S(=O)(=O)c2ccc3c(c2)CC(C)N3C(=O)C2CC2)CC1 (centres undefined)	?	-30%	2%	-2%	3%	-6%
CCOC(=O)c1ccc(N2CCN(c3ccccc3OC)CC2)c(NC(=O)Nc2ccc(CC)cc2)c1	?	?	·	·	-56%	·
CCN(CC)c1nc2ccccc2nc1C(=O)Nc1cc(C(=O)OC)cc(C(=O)OC)c1	·	·	·	·	5%	·
C=Cc1ccc(Cn2c(C(=O)O)c(CNCc3ccccc3)c3ccc(OC)cc32)cc1	15µM*	?	·	·	4µM*	·
CCN(CC)CCn1c(NCc2nc3ccccc3n2Cc2ccccc2)nc2ccccc21	?	?	?	11µM*	17%	-17%
COc1cccc(N2CCN(c3nc(C(=O)NCc4cccc(C)c4)cs3)CC2)c1	·	·	·	·	15%	·
Cc1ccc(-n2ncc(C(=O)NCCN3CCc4ccccc4C3)c2C2CCN(C(=O)OC(C)(C)C)CC2)cc1	18µM*	21µM*	·	·	-16%	·
CCCN(C(=O)CSc1nnc(-c2ccoc2C)n1N)C1CCS(=O)(=O)C1 (centres undefined)	-2%	-6%	-10%[0.365 µM]	35%	0%	0.65µM*
CC(=Nc1ccccc1O)c1sc2ccccc2c1O	?	-25%	?	2µM*	-11%	?
Clc1ccc(Cn2ncc3c(NCc4ccco4)ncnc32)c(Cl)c1	?	?	-4%	32%	?	?
CC(CCc1ccccc1)NC(=S)NC(=O)c1ccco1 (centres undefined)	-21%	-5%	-70%	11µM*	?	4%
OC[C@@H]1[C@@H](c2ccc(F)cc2)C(c2ccc(F)cc2)=NN1c1ccccc1	·	·	-20%	42%	·	·
CC(C)(C)c1ccc(C(=O)C2CC2)cc1	0%	7%	·	·	8%	·
COc1ccc(-c2c(C)nn(-c3ccccc3)c2N)cc1OC	-26%	-6%	0%	38%	22%	?
O=C(NCc1ccco1)C1CN(S(=O)(=O)c2ccccc2)CC12CCCCC2 (centres undefined)	·	·	·	·	32%	·
